Source: PubChem BioAssay
GBA enhancer – GBA activity enhancers in patient fibroblasts, primary screen, cell-based; activation, % at 10 µM; Lysosomal acid glucosylceramidase (Homo sapiens), P04062; hit rate 0.44% among 30,000; L444P Gaucher fibroblasts, 4-MU-glucoside fluorescence, 3 days; in the data active = activation above about 65%;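 also: 0% = vehicle wells and 100% = positive control wells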
Target sequence (P04062 whole entry L483P): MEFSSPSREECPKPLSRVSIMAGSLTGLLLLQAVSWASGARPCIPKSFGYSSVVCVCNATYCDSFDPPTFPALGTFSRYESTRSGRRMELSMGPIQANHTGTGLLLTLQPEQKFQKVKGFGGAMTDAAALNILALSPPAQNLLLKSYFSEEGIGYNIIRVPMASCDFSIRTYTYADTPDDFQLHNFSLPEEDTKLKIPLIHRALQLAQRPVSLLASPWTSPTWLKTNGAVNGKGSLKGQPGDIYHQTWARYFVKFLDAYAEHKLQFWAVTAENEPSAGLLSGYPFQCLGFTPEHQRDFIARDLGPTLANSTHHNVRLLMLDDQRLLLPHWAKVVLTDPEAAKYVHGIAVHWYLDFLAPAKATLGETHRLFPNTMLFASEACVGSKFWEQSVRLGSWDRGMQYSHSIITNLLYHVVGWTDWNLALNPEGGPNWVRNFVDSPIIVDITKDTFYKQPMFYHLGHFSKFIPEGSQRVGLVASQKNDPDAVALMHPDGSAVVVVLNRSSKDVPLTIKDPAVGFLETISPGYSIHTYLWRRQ
The depositor's hits bear a star. Shown is part of a subset that was picked to be rich in hits.

SMILES	GBA enhancer
CCOC(=O)c1c(C)n(C)c2ccc(OCC(O)Cn3nc(C)c(Br)c3C)cc12 (configuration not stated)	-18
Cc1ccccc1NC(=O)C1CCCN1C(=O)NC1CCCCC1 (configuration not stated)	-33
Brc1ccc(C2=Nn3c(nnc3-c3cccnc3)SC2)s1	98*
CCOC(=O)NC(CC(=O)O)c1ccc(OCC)cc1 (configuration not stated)	81*
CCCCN(CC)S(=O)(=O)c1ccc(C(=O)Nc2nnc(CSC)o2)cc1	81*
CCc1c(C)nc(N)n2c(SCC(=O)N3CCCC(C)C3)nnc12 (configuration not stated)	-3
COc1ccc(NS(=O)(=O)c2cccc3cccnc23)cc1	-19
COc1ccc(NC(=O)CN(C)S(=O)(=O)c2cccs2)cc1	-15
COc1ccc(-c2oc(/N=C/N3CCOCC3)c(C#N)c2-c2ccc(OC)cc2)cc1	19
C/C=C/CSc1nc2c(c(=O)[nH]c(=O)n2C)n1C(C)C	-56
CCOC(=O)C1=C(C)OC(N)=C(C#N)C1c1c(C)nn(-c2ccccc2)c1Cl (configuration not stated)	-7
COc1ccccc1N1CCN(C(c2ccc(Cl)cc2)c2nnnn2C(C)(C)C)CC1 (configuration not stated)	-43
CN1CCN(S(=O)(=O)c2ccc(NC(=O)Nc3cccc(Cl)c3)cc2)CC1	2
O=C(CSc1nnc2c3cc(F)ccc3nc(-c3ccccc3)n12)N1CCOCC1	-9
N#Cc1cc2c(=O)n3ccccc3nc2n(CCCn2ccnc2)c1=N	-14
CCCNS(=O)(=O)c1ccc(C(=O)NCC2CCCO2)cc1 (configuration not stated)	-30
C=CCOC(=O)C1=C(C)Nc2nc3ccccc3n2C1c1ccncc1 (configuration not stated)	14
COc1cccc(C2/C(=C(/O)c3ccncc3)C(=O)C(=O)N2CCCN2CCOCC2)c1OC (configuration not stated)	8
COc1cc(NC(=O)c2ccc3c(=O)n(Cc4ccco4)c(=S)[nH]c3c2)cc(OC)c1OC	17
CCN=C1SC(CC(=O)Nc2ccccc2)C(=O)N1CC (configuration not stated)	6
O=C(CSc1nnc(-c2ccc(Cl)cc2)o1)N1CCN(c2ccccc2)CC1	-2
O=C(COc1ccc(-c2nnco2)cc1)NC1CCCc2ccccc21 (configuration not stated)	0
Cc1ccc(C)c(NC(=O)C2CC(O)CN2C(=O)OC(C)(C)C)c1 (configuration not stated)	72*
O=C(CCNc1ccc(F)cc1)c1ccco1	-36
CC1c2nc3ccccc3n2C(CC(=O)NCc2ccccn2)C(=O)N1Cc1ccccc1 (configuration not stated)	15
SMILES	GBA enhancer
O=C(CN1C(=O)c2ccccc2S1(=O)=O)NCCSC1CCCCC1	812*
Cc1nc(NC(=O)c2ccccc2)sc1-c1csc(NCc2ccco2)n1	1
CCOc1ccccc1C1C(C(=O)Nc2ccccc2OC)=C(C)Nc2nnnn21 (configuration not stated)	153*
Cc1cc(Cl)ccc1OC(C)C(=O)Nc1ccccc1N1CCOCC1 (configuration not stated)	-28
CN=C1SC(CC(=O)Nc2cccc(C(F)(F)F)c2)C(=O)N1C (configuration not stated)	135*
CC1=C(C(=O)Nc2ccccc2)C(c2ccncc2)n2nnnc2N1 (configuration not stated)	-6
O=C(NCCCN1CCCC1=O)c1ccc2c(=O)n(Cc3ccco3)c(=S)[nH]c2c1	115*
CC(CC(=O)NCc1ccccc1)C1CCCO1 (configuration not stated)	-1
COC(=O)c1cn(C(=O)c2ccc(Br)o2)c2ccccc12	-15
N#CC1=C(N)N(c2ccccc2Sc2ccccc2)C(=O)C1	-2
CN(C)C(CNC(=O)CN1C(=O)NC2(CCc3ccccc32)C1=O)c1ccco1 (configuration not stated)	-20
Cc1noc(C)c1COc1ccc(C(=O)OCc2nnc(-c3ccc(Cl)cc3)o2)cc1	-21
COc1ccccc1NC(=O)N(Cc1ccccc1)C1=NCC(C)S1 (configuration not stated)	-50
CCOCCCNS(=O)(=O)c1ccc(NC(=O)c2ccccc2)cc1	-7
CCOc1ccc(OCC)c(NC(=O)C2CCN(c3ncccn3)CC2)c1	-27
CCOC(=O)c1c(CN2CCCCC2)n(C)c2ccc(OC)c(S(=O)(=O)c3ccccc3)c12	4
COc1ccc(S(=O)(=O)Nc2ccc(S(=O)(=O)Nc3nc(C)cc(C)n3)cc2)cc1OC	-13
Cn1c(C(=O)OC(C(=O)NC2CCCCC2)c2ccncc2)cc2sccc21 (configuration not stated)	-24
COC(=O)c1ccc2c(=O)n(CCCN3CCCC3=O)c(=S)[nH]c2c1	-7
O=C(CCCNS(=O)(=O)c1cccc2nsnc12)NCc1ccccc1	-16
c1ccc(-n2cnnc2SCc2nc3ccccc3s2)cc1	-19
COC(=O)CC1Sc2ccccc2NC1=O (configuration not stated)	-22
COCCN(C(=O)Cn1nnc2ccccc21)C(C(=O)NC1CCCC1)c1cc(OC)ccc1OC (configuration not stated)	13
CCOc1ccccc1-n1c(SCC(=O)N2CCOCC2)nnc1-c1ccccn1	-4
O=C(O)c1ccc2c(c1)C(=O)N(c1cc(C(=O)O)ccc1Br)C2=O	-8
SMILES	GBA enhancer
CN1C(=O)C(C(=O)NC(C)(C)C)C2c3ccccc3OC13CCCCC23 (configuration not stated)	25
Cc1cc(C)cc(N2CCN(C(=O)N3CCOCC3)CC2)c1	72*
CCN(CC)c1ccc2cc(C(=O)Nc3ccc(-n4cnnn4)c(OC)c3)c(=O)oc2c1	10
CC(=O)NC1(C(F)(F)F)C(=O)NC(C)=C1C#N (configuration not stated)	5
CCOCCCn1c(=N)c(C(=O)NCCN2CCOCC2)cc2c(=O)n3cccc(C)c3nc21	75*
COc1ccccc1CC(=O)NCC1CCCO1 (configuration not stated)	10
Cc1ccc(NC(=O)COC(=O)c2ccn(C)n2)cc1	-42
CC(OC(=O)c1cccs1)C(=O)NCc1cccs1 (configuration not stated)	1
COc1ccc(-c2csc(NCc3ccco3)n2)cc1	-32
O=C(Nc1ccccn1)C(NS(=O)(=O)c1cccc2nsnc12)c1ccccc1 (configuration not stated)	2
O=C(CN1CCC(O)(c2ccccc2F)CC1)NCCc1c[nH]c2ccccc12	-29
CCN1CCN(C(c2ccc(OC)c(OC)c2)c2nnnn2C(C)(C)C)CC1 (configuration not stated)	140*
COCCNC(=O)C(C)OC(=O)c1nsc(Cl)c1Cl (configuration not stated)	-18
Cc1ccc(C(=O)c2coc3ccc(O)c(CN4CCN(C)CC4)c23)cc1	-83
CCOC(=O)N1CCN(C(=O)c2ccc(Cn3c(=S)[nH]c4cc5c(cc4c3=O)OCO5)cc2)CC1	-14
CCCc1nnc(SCc2ccc(OC)cc2)n1N	-3
O=C(Nn1c(=S)[nH]c2ccccc2c1=O)c1ccncc1	27
O=S(=O)(NCc1csc(-c2cccnc2)n1)c1ccc2c(c1)OCCO2	109*
CCOC(=O)c1nn(-c2ccccc2)c(=O)c(C#N)c1C	3
O=C(N1CCOCC1)N1CCN(c2ccccn2)CC1	15
